This is a sample that favours compounds with a hit; in the whole collection about 3.3% have one here.
Sm TGR inh: qHTS Assay for the Inhibitors of Schistosoma Mansoni Peroxiredoxins; Schistosoma mansoni thioredoxin glutathione reductase (TGR), Q962Y6; 360,000 tested, 3% active; purified TGR, DTNB reduction, TNB absorbance 405 nm; Potency, µM (top dose mostly 114 µM), without a hit: at the top dose activity change, negative = inhibition, actives largely listed as inhibitors; further: nearly all actives have a fitted effect of over 60% in size
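First, TGR (20 nM dispensed) and NADPH were mixed with compound. Second, a 15 min room-temperature incubation followed. Third, further NADPH and then DTNB were added to start the reaction. Finally, TNB absorbance was monitored kinetically.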
AmpC inh detg: qHTS Inhibitors of AmpC Beta-Lactamase (assay with detergent). 370,000 tested, 0.041% active. Potency, µM (series often up to 114 µM), for inactives: top-dose activity change, negative = inhibition, most hits filed as inhibitors. AmpC hydrolysis of nitrocefin, absorbance 480 nm, 0.01% Triton. AID 485294, 2010;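 further: 0% = no-compound wells and -100% = no-enzyme wells; nearly all actives have a fitted effect of over 25% in size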
Target sequence (P00811 whole entry, looked up): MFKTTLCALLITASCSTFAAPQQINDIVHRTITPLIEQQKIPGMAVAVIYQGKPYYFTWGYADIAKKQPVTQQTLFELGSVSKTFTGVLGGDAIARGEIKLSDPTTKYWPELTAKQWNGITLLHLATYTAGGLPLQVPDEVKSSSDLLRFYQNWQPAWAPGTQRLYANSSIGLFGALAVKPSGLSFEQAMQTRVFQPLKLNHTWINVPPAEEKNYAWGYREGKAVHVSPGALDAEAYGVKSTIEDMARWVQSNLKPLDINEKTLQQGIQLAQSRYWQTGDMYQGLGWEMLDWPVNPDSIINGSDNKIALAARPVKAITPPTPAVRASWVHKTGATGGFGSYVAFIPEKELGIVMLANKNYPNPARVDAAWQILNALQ
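20 mM phosphate pH 7.0 + 0.01% (detergent screen) or 0.0001% Triton X-100; 5.3 nM AmpC reagent; cpd preinc 15 min RT; nitrocefin (800 uM stock) to start; A480 q20 s × 4 min; Activity was normalised to no-enzyme and no-compound control wells.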
AmpC no deterg: qHTS Inhibitors of AmpC Beta-Lactamase (assay without detergent); P00811; AmpC nitrocefin hydrolysis, absorbance 480 nm, 0.0001% Triton; Potency, µM (doses to about 57.1 µM), for the others: at the top dose activity change, negative = inhibition, most hits filed as inhibitors; 330,000 tested, 0.52% active; AID 485341, 2010;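 further: plate controls were no compound for no effect and no enzyme for full effect; nearly all actives have a fitted effect of over 20% in size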
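20 mM phosphate pH 7.0 + 0.01% (detergent screen) or 0.0001% Triton X-100; 5.3 nM AmpC reagent; cpd preinc 15 min RT; nitrocefin (800 uM stock) to start; A480 q20 s × 4 min; Activity was normalised to no-enzyme and no-compound control wells.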
Numbers without * were called inactive; ? = inconclusive; · = no result shown; [ ] = remark or other dose. The call rests on the fitted dose curve; in most records, active means well fitted curve in the direction sought with a large enough effect; inconclusive means small, poorly fitted or top-dose-only effect, or another doubt; inactive means no such curve, though single readings can be large; an effect the other way counts as inactive or inconclusive. Unless noted, on the % scale 0 is the no-effect control and ±100 the full control effect; potency means the concentration at half of the fitted maximal effect.

SMILES	Sm TGR inh	AmpC inh detg	AmpC no deterg
O=C(CSc1nc(-c2ccccc2)cc(C(F)(F)F)n1)NCc1ccco1	22.4%	-5.8%	-11.8%
CCOC(=O)COc1nc(-c2ccco2)cc(-c2ccco2)c1C#N	31.6µM*	-4.1%	-3.7%
Cc1c(OC(C)C(=O)NCCCN2CCOCC2)ccc2c3c(c(=O)oc12)CCCC3 (configuration not stated)	-4.5%	0.4%	77.9%
Cc1ccc(S(=O)(=O)N2CCCCC2)cc1NC(=O)Nc1ccc(Cl)cc1Cl	-3.8%	2.4%	-33.9%
C=CCNC(=O)c1ccc(-n2cccc2)cc1	-0.8%	?	-30.0%
CCOc1ccc(CCNC(=O)Cc2ccc(S(=O)(=O)N3CCOCC3)s2)cc1OCC	7.0%	-2.7%	15.6%
Cc1ccc(NC(=O)COC(=O)CCc2c[nH]c(=O)[nH]2)cc1	31.6µM*	-9.6%	-8.4%
O=C1NC(=O)/C(=C/c2ccc(-c3cc(C(=O)O)ccc3Cl)o2)S1	-25.5%	-12.1%	-34.6%
Cc1cc(=O)[nH]c(SCc2ccc(Cl)cc2Cl)n1	1.4%	5.3%	-40.0%
CCCn1cc(S(=O)(=O)c2cc(C)ccc2C)c(=O)c2cc(F)c(N3CCN(CC)CC3)cc21	-3.0%	0.8%	·
O=C(O)c1cc(NCc2ccc3c(c2)OCO3)ccc1N1CCOCC1	7.2%	-15.3%	-22.9%
c1ccc(Nc2ccc(Nc3ccccc3)cc2)cc1	?	-0.4%	-19.9%
Cc1ccc(-c2cc(C(=O)NCC(c3ccccc3)N(C)C)c3ccccc3n2)o1 (configuration not stated)	·	·	69.8%
CCOc1ccc(-c2cn3c(n2)sc2cc(C(=O)NC(C)C45CC6CC(CC(C6)C4)C5)ccc23)cc1 (configuration not stated)	6.8%	13.0%	·
O=C(CSc1nnc(-c2cccnc2)n1Cc1ccco1)NCc1ccc2c(c1)OCO2	44.7µM*	-16.3%	-20.7%
Cc1cc(-c2nnc(-c3ccccc3)c(-c3ccccc3)n2)c(C)o1	6.31µM*	-8.8%	11.9%
Cc1cc(C)cc(-n2ccnc(NCCc3ccccc3)c2=O)c1	8.0%	-0.6%	·
COc1ccc(C(=O)n2nc(-c3ccco3)nc2NCc2cccs2)cc1OC	20µM*	-2.9%	·
Cc1ccc(S(=O)(=O)c2c(C)nn(-c3ccccc3)c2OC(=O)c2ccco2)cc1	35.5µM*	-8.7%	-9.1%
CCOC(=O)c1c(Nc2ccc(C)c(C)c2)nnc(-c2ccccc2)c1-c1ccccc1	0.5%	3.0%	·
Cc1cc(C)cc(OCC(=O)OCC(=O)NC2CC2)c1	·	·	-12.6%
COC(=O)c1ccc(NC(=O)c2c(Br)cnn2C)cc1	14.1µM*	-6.8%	-39.9%
COc1ccc(NC(=O)NCC(C)CSc2ccc(C)cc2)c(OC)c1 (configuration not stated)	-14.0%	-11.1%	-27.7%
COC(=O)C1=C(O)/C(=C\c2ccc(CNS(=O)(=O)c3ccc(Cl)cc3)o2)N=C1C	28.2µM*	-8.5%	-26.5%
O=C(/C=C/c1ccco1)NCc1ccco1	3.98µM*	8.8%	-15.3%
SMILES	Sm TGR inh	AmpC inh detg	AmpC no deterg
O=C1/C(=C/c2ccccc2F)SC(=S)N1CC(=O)N1CCCCC1c1cccnc1 (configuration not stated)	0.8%	2.6%	41.5%
Cc1ccc(N(CC(=O)N(C)Cc2ccccc2)S(C)(=O)=O)cc1C	1.4%	?	50.4%
COc1ccccc1C1=Nn2c(COc3ccccc3)nnc2SC1	7.4%	1.7%	6.9%
COc1cccc(Oc2ncnc(N)c2[N+](=O)[O-])c1	-33.1%	4.4%	-13.3%
Cc1ccc(-c2cccc(CN3CCN(C(C)C)C(CCO)C3)c2)o1 (configuration not stated)	35.5µM*	4.0%	19.4%
COc1ccccc1N1CCN(c2ccc3cc(S(=O)(=O)N4CCCCC4)ccc3n2)CC1	3.7%	1.6%	40.1%
CC(=O)CC1OC(=O)C(Br)=C1NCc1ccccc1 (configuration not stated)	3.55µM*	-15.9%	-14.6%
COc1ccccc1NC(=O)c1ccc(NC(=O)COC(=O)C(C)C)cc1	31.6µM*	-5.1%	-27.5%
CN(Cc1c(C(=O)N/N=C/c2ccccc2)nnn1-c1nonc1N)c1ccccc1	-10.3%	-13.5%	-42.7%
CC(O)[C@H]1CNC(=O)C(=O)N1CCc1cccc(F)c1 (some centres not stated)	9.2%	4.8%	1.5%
COP(=O)(Cc1ccc(C#N)o1)OC	22.4µM*	-5.5%	-12.1%
COc1ccc(NS(=O)(=O)c2ccc3oc(=O)c4[nH]c(=O)c(=O)n(C)c4c3c2)cc1	50.1µM*	2.6%	-26.4%
O=C(Nc1ccc(C(F)(F)F)cc1)C1CCN(c2cnccn2)CC1	-2.0%	-5.6%	15.0%
CCOC(=O)c1sc(NC(=O)CSc2n[nH]c(-c3ccccc3)n2)c(C#N)c1C	0.1%	-3.4%	-38.9%
Cc1cccc(C(=O)NNS(=O)(=O)c2ccc(F)cc2)c1	-3.7%	-14.4%	-19.5%
O=C(NCc1ccco1)[C@@H]1CSC2c3ccccc3C(=O)N21 (some centres not stated)	31.6µM*	0.7%	-17.4%
CCOc1ccc(S(=O)(=O)c2cn(Cc3ccccc3C)c3ccc(OC)cc3c2=O)cc1	1.3%	6.7%	·
COc1ccc(C)cc1Nc1nc2c(S(=O)(=O)c3cccc(Cl)c3)nnn2c2ccsc12	-8.9%	-7.3%	·
Cc1ccc(S(=O)(=O)N(CC(=O)NCC2CCCO2)C2CCCCC2)cc1 (configuration not stated)	4.6%	-1.6%	36.2%
CC(C)N1C(=O)CC2(CC[N+](C)(CCOC(=O)C(c3ccccc3)c3ccccc3)CC2)C1=O (configuration not stated)	50.1µM*	-3.5%	-17.0%
O=C(NCc1ccccc1F)C(=O)NCC(c1ccco1)S(=O)(=O)c1cccs1 (configuration not stated)	12.6µM*	1.4%	·
Cc1ccc(NC(=S)N2CCN(c3nccc(C(F)(F)F)n3)CC2)c(C)c1	9.2%	-0.2%	-15.5%
COc1ccc2[nH]c3c(c2c1)CCC/C3=N\N	44.7µM*	-4.7%	-21.8%
O=C(NCc1cccs1)[C@@H]1CSC2c3ccccc3C(=O)N21 (some centres not stated)	17.5%	-10.5%	-49.7%
O=C(c1cccc(C(F)(F)F)c1)C1CCCN(Cc2cccn2-c2ccccn2)C1 (configuration not stated)	-7.4%[57.1 µM]	-5.5%	79.6%
SMILES	Sm TGR inh	AmpC inh detg	AmpC no deterg
Cc1ccc(OCCNC(=O)Cc2ccc(S(=O)(=O)N3CCOCC3)s2)cc1	-26.7%	0.3%	41.7%
O=C1NC(=O)N(Cc2ccccc2)C(=O)/C1=C/N1CCCc2ccccc21	?	-9.9%	-35.9%
S=c1nc(-c2ccccc2)n(Cc2cccnc2)c2c1CCCC2	?	-12.2%	-14.7%
CCn1cc(C(=O)NCCc2ccc(C)cc2)c(=O)c2cc(S(=O)(=O)N3CCCCC3)ccc21	11.0%	6.3%	·
Cc1cc(=O)[nH]c(N/N=C/c2cc(C)n(-c3ccccc3)c2C)n1	31.6µM*	2.2%	2.5%
N#CC(C#N)=Cc1cc2ccccc2nc1N1CCOCC1	7.08µM*	?	-11.2%
CCCn1nc([N+](=O)[O-])c(C(C#N)c2nc3ccccc3s2)c(Cl)c1=O (configuration not stated)	1.26µM*	-11.1%	14.1µM*
COc1ccc2nc(NC(=O)CNS(=O)(=O)c3cccs3)sc2c1	-5.5%	-5.2%	?
O=C(/C=C/c1ccccc1)NCc1ccco1	0.0%	10.5%	-10.8%

Assay outcomes from PubChem.
